In the library only some 3.8% were active in any assay of this set; here they are far more common.
Gli-Sufu antag: Gli-Sufu pathway antagonists, primary screen, luciferase luminescence, Sufu-KO-LIGHT cells, uHTS | 340,000 tested, 0.74% active | inhibition, % at 5 µM | Sufu-KO-LIGHT fibroblasts, Gli luciferase reporter luminescence;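 active = inhibition above about 55%, limit read from the data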;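 note: 0% = DMSO-treated cells and 100% = wells with medium but no cells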
Mdm2-MdmX inh: inhibitors of human Mdm2-MdmX association, primary screen, cell-based, luminescence, split luciferase, SaOS-2, uHTS. SaOS-2 split-luciferase Mdm2/MdmX complementation. inhibition, % at 8 µM. 330,000 tested, 3% active;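 active = inhibition of at least 50% at 8 µM in the primary screen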
Target sequence (O15151 whole entry, looked up): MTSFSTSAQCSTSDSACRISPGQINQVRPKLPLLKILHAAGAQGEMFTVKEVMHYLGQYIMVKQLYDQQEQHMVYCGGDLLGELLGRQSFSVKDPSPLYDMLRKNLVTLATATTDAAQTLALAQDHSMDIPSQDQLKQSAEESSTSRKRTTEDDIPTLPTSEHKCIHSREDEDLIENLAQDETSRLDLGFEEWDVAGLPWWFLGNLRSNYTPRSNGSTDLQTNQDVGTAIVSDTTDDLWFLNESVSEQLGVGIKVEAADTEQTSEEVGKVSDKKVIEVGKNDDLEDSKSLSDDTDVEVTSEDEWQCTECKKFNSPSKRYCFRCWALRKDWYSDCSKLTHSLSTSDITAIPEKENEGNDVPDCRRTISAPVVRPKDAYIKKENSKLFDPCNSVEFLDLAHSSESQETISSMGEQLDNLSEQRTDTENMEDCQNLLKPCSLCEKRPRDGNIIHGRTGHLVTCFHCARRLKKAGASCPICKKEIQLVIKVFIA
Target sequence (Q00987 whole entry, looked up): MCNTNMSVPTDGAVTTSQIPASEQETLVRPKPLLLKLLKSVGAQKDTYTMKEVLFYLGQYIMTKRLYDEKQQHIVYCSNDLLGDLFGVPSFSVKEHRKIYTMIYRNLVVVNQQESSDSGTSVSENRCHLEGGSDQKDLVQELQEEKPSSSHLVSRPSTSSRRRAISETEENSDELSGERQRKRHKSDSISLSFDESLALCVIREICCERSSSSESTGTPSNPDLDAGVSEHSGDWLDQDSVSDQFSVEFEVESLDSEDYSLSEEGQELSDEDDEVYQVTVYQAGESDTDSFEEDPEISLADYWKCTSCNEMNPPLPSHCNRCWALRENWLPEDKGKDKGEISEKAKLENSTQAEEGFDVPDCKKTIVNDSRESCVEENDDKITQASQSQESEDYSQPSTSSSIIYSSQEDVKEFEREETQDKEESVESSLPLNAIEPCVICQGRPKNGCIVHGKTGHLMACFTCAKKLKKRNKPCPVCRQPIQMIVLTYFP
Jurkat NFkB inh: inhibitors of induced NF-kB luciferase reporter, primary screen, TCR NF-kB activation inhibitor project, cell-based, luminescence, uHTS. Jurkat, PMA/ionomycin-induced NF-kB luciferase reporter. inhibition, % at 4 µM. 330,000 tested, 0.53% active; in the data active = inhibition above about 50%
Shn3 inh set2: reduction of Shn3 3'UTR firefly luciferase signal, primary screen, Schnurri-3 inhibitor project, cell-based, Clone20 osteoblasts, set 2; Clone20 osteoblast Shn3 3'UTR firefly luciferase, 24 h; inhibition, % at 12.5 µM; 360,000 tested, 0.52% active; AID 588674, 2011;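 active = mean inhibition of at least 75% with every replicate also reaching 75%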;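 note: 0% = median of neutral control wells and 100% = pilot-screen positive control compound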
697 NFkB inh: inhibitors of PMA/ionomycin-induced NF-kB reporter, 697 cells, primary screen, B-cell NF-kB inhibitor project, cell-based, luminescence, uHTS; 697 B-cell NF-kB luciferase reporter, 16 h; inhibition, % at 4 µM; 330,000 tested, 0.33% active; in the data active = inhibition above about 35%
Jurkat NFkB conf: PMA/ionomycin-induced NF-kB reporter inhibitors, Jurkat retest, confirmation, T-cell NF-kB inhibitor project, cell-based, luminescence, single concentration. Jurkat NF-kB luciferase, 16 h. inhibition, % at 4 µM. shares compounds with Jurkat NFkB inh. 2,700 tested, 27% active;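 active = inhibition reaching about 45% at 4 µM in either replicate, limit read from the data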;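 note: plate controls were PMA/ionomycin stimulated DMSO wells for no effect and unstimulated DMSO wells for full effect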
697 NFkB conf: PMA/ionomycin-induced NF-kB reporter inhibitors, 697 retest, confirmation, B-cell NF-kB inhibitor project, cell-based, luminescence, single concentration. 2,000 tested, 35% active. AID 449746, 2010. inhibition, % at 4 µM. shares compounds with 697 NFkB inh. 697 B-cell NF-kB luciferase, 16 h; in the data active = inhibition mostly above about 28%, no sharp cut-off; inactive = mostly below about 22%
Mdm2 MdmX conf: Mdm2-MdmX complex disruptors, retested hits, confirmation, luminescence, single concentration; shares compounds with Mdm2-MdmX inh; Mdm2-MdmX binding, luminescent assay; inhibition, % at 8 µM; 10,000 tested, 55% active; in the data active = inhibition above about 40%
FLuc counter: full-length luciferase signal inhibition, confirmation, counter-screen for Mdm2/MdmX interaction inhibitor project, cell-based, single concentration, SaOS-2; shares compounds with Mdm2-MdmX inh; SaOS-2 full-length luciferase counterscreen, luminescence; inhibition, % at 8 µM; 6,200 tested, 77% active; AID 504607, 2011;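 active = mean inhibition at 8 µM reaching about 37%, which flags the compound as non-specific, limit read from the data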;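 note: p53-null SaOS-2 cells with luciferase driven by a doxycycline-inducible promoter; compound on cells about two nights before reading with doxycycline added after day one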
The depositor's hits bear a star; / = no result shown.

SMILES | Gli-Sufu antag | Mdm2-MdmX inh | Jurkat NFkB inh | Shn3 inh set2 | 697 NFkB inh | Jurkat NFkB conf | Mdm2 MdmX conf | FLuc counter | others
CN1CCN(c2ccc(NC(=O)CSc3ccccc3)cc2F)CC1 | -25 | -26 | -155 | -70 | -159 | -51 | / | /
CC1=C(C(=O)OCc2ccc3c(c2)OCO3)C(c2ccc(Cl)cc2)NC(=O)N1 (centres undefined) | -7 | 84* | 71* | 12 | -18 | 64* | 92* | 51*
COc1ccc(NC(=O)C(=O)NCCC2CCCCN2S(=O)(=O)c2cccs2)cc1 (centres undefined) | 2 | 52* | 61* | 38 | -27 | 35 | 73* | 75*
Cc1ccnc(NC(=O)Nc2cccc(F)c2)c1 | -131 | -179 | -176 | -51 | -303 | -121 | / | / | 697 NFkB conf=-257
NC1=NC[C@H](c2ccccc2)N1CCc1cc(C(F)(F)F)cc(C(F)(F)F)c1 | 21 | 80* | 71* | 21 | -17 | 13 | 68* | 57*
Clc1cccc(Cl)c1/C=N/Nc1c(Cl)cncc1Cl | -16 | 65* | 73* | 7 | -35 | 49 | 64* | 22
O=C(Nc1nc2ccc(C(=O)N3CCCCC3)cc2s1)C1CCCCC1 | -28 | 51* | 60* | -2 | -72 | 19 | 57* | 79*
COc1cc2ccccc2cc1C(=O)Nc1ccc(C)cn1 | -103 | -133 | -159 | -77 | -160 | -112 | / | /
COc1ccc(/C=c2/sc3n(c2=O)C(c2ccccc2OC)C2=C(N=3)c3ccccc3CC2)cc1O (centres undefined) | 15 | 70* | 70* | 10 | -15 | 51* | 87* | 30
CN(C)c1ccc(C(O)Cc2nc3ccccc3n2C)cc1 (centres undefined) | -22 | 5 | -107 | -123 | -269 | / | / | / | 697 NFkB conf=-289
CCOC(=O)c1sc(NC(=O)c2ccccc2)cc1C | -80 | -113 | -163 | -23 | -119 | -91 | / | /
O=C(N/N=C/c1ccc([N+](=O)[O-])s1)c1ccccc1 | 35 | 37 | -1 | 32 | -6 | / | / | /
Cc1cc(=O)n(C(C)Cc2ccccc2)n1C(C)Cc1ccccc1 (centres undefined) | 21 | / | / | 17 | / | / | / | /
CCOC(=O)C1=C(COC(=O)/C=C/c2cccc(Cl)c2)NC(=O)NC1C (centres undefined) | -1 | 7 | 1 | -9 | 4 | / | / | /
CN(C)CCNC(=O)c1cc2c(s1)-c1ccc(Cl)cc1SC2 | 14 | 100* | 62* | 17 | -21 | 1 | 87* | 57*
O=C(O)CC(Sc1n[nH]c(=S)s1)C(=O)O (centres undefined) | -3 | 4 | -6 | -3 | -6 | / | / | /
Cc1csc2sc(-c3ccnc(SCC(=O)NCc4ccccc4)n3)c(C)c12 | -3 | 56* | 69* | 2 | -42 | 42 | 59* | 86*
C/C(=N\NC(=O)c1cccc2ccccc12)c1ccccn1 | 80* | 96* | 95* | 90* | -30 | 18 | 38 | 30
O=C(Cc1ccc(N2CCNC2=O)cc1)N1CCCC(Nc2ccc(F)c(F)c2)C1 (centres undefined) | -3 | 54* | 63* | 22 | -53 | 16 | 75* | 56*
CC(C)(C)Nc1ncnc2c1cnn2-c1ccccc1 | -125 | -98 | -173 | -43 | -218 | -127 | / | /
CC[C@@]1(O)C(=O)OCc2c1cc1n(c2=O)Cc2cc3c(N)cccc3nc2-1 | 65* | 100* | 81* | 36 | 77* | 84* | 96* | 53* | 697 NFkB conf=1
CCOc1ccc(-c2cc(CCCC(=O)Nc3cccc(OC)c3)no2)cc1 | 5 | 54* | 56* | 22 | 48* | 61* | 45* | 61* | 697 NFkB conf=48*
Cc1ccn2cc(-c3ccc(Br)cc3)nc2c1 | -102 | -73 | -149 | 36 | -341 | / | / | / | 697 NFkB conf=-417
FC(F)(F)c1nnc2c(Sc3ccc(Cl)cc3)nc3ccccc3n12 | 20 | 85* | 74* | 8 | 8 | 5 | 95* | 32
NC(=O)c1ccsc1NC(=O)c1ccc(N2CCCC2=O)cc1 | -107 | -170 | -161 | -20 | -139 | -70 | / | /
SMILES | Gli-Sufu antag | Mdm2-MdmX inh | Jurkat NFkB inh | Shn3 inh set2 | 697 NFkB inh | Jurkat NFkB conf | Mdm2 MdmX conf | FLuc counter | others
COc1ccc(NC(=O)C(=O)NCC2CCCN2S(=O)(=O)c2ccc(C)cc2)cc1 (centres undefined) | 69* | 66* | 76* | 50 | -170 | 64* | 79* | 104*
C(=N\Nc1nc2ccccc2s1)/c1ccc2c(c1)OCO2 | -74 | -209 | -205 | -74 | -333 | -91 | / | / | 697 NFkB conf=-264
O=C(CNC(=O)c1ccccc1F)NCCOc1ccccc1Cl | -1 | 1 | 5 | -3 | -21 | / | / | /
N=c1cc(C2(O)CCCCC2)n2c(nc3ccccc32)s1 | -106 | -43 | -161 | -47 | -284 | -89 | / | / | 697 NFkB conf=-214
Cc1ccc(NC(=O)c2cnccn2)c(Br)c1 | -6 | -11 | -27 | -25 | -49 | / | / | /
C#CC(=O)N(c1ccc(OC)cc1OC)C(C(=O)NC1CCCC1)c1cccs1 (centres undefined) | 57* | 89* | 90* | 83 | 97* | 67* | 100* | 51* | 697 NFkB conf=104*
Cc1ccc(COC(=O)c2cc([N+](=O)[O-])ccc2N2CCOCC2)cc1 | / | 71* | 63* | 8 | -6 | 52* | 75* | 87*
CCOC(=O)c1c(-c2ccc(-c3ccccc3)cc2)csc1NC(=O)CNCCN(C)C | -14 | 83* | 52* | 50 | -1 | 10 | 53* | 61*
Cc1cc2cc(CCNC(=O)c3cccs3)c(=O)[nH]c2cc1C | -61 | -83 | -78 | -66 | -126 | / | / | /

Screening data from PubChem.
